Compounds without any hit were thinned out: in the full panel of roughly 83,000, 20% have a hit.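 Compound tested at a single concentration for 48 hours in 96-well plates; a percent growth value below 10 was scored as active.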 Unmarked numbers belong to inactive results. The source made the active and inactive calls.

The experiment has as its system EKVX NSCLC. Briefly: NCI-60 one-dose screen, 48 h (100 = growth as untreated, 0 = no growth, -100 = all killed). The conditions noted are these: 10 µM unless noted.
In the case of `COc1cc(OC)cc(C2=C3CC[C@@H]4[C@H](CC[C@]5(C)C(=O)CC[C@@H]45)C3=CC3C(O)c4cccnc4N4C(=O)COC234)c1` (stereo not given in full), the growth is 101%.

With `CC(=O)Cc1nsc(NC(=O)c2cc(-c3cc(Cl)cc(Cl)c3)oc2C)n1`, the growth was 97.3%.

Take `CCOC(=O)c1cn2ncnc(Oc3ccc(NC(=O)NC4CCCCC4)c(Cl)c3)c2c1C`: the growth was 74.3%.

Turning to `Cc1nnc(NC(=O)c2nc(S(=O)(=O)Cc3ccc(F)cc3)ncc2Cl)s1`, the growth was 90.5%.

Regarding `C#CCOc1ccc2ncnc(Nc3ccc(NC(=O)CCl)cc3)c2c1`, the growth was -0.0323% (active).

For the compound `CCOC(=O)C#Cc1c(C(=O)OCC)nnn1[C@@H]1O[C@H](CO)[C@H]2OC3(CCCCC3)O[C@H]21`, the growth is 105%.

For `C/C(=N/O)c1ccc(F)cc1`, the growth is 105%.

Regarding `CCOC(=O)Cn1c(O)c(N=Nc2ccc(S(N)(=O)=O)cc2)c2cc(Br)ccc21`, the growth was 83.3%.

Consider `Cc1nc(N2CCOCC2)sc1S(N)(=O)=O`, for which the growth was 101%.

Turning to `COc1ccc(OC)c(C(=O)/C=C/c2cc3c(c(OC)c2OC)OCO3)c1`, the growth was 73%.

As for `O=c1oc2ccccc2cc1C1=NN=C(SCc2ccccc2)SC1`, the growth is 101%.

As to `COc1ccc(C(=S)N2CCN(c3ccccc3Cl)CC2)cc1OC`, the growth is 97.4%.

As to `Cc1ccc(/C=C2\CN(C(=O)OC(C)(C)C)C/C(=C\c3ccc(C)cc3)C2=O)cc1`, the growth is 84.3%.

In the case of `O=C(Nc1nn(-c2ccc(Cl)cc2Cl)nc1-c1ccccc1)c1ccccc1`, the growth was 113%.

For the compound `CCN(CC)c1ccc(/C=C/C(=O)c2ccc(Nc3nc(Nc4ccccc4)nc(Nc4ccccc4)n3)cc2)cc1`, the growth is 31.5%.

In the case of `COC(=O)[C@H]1CCCN1C[C@@H](O)CN1C(=O)/C(=C\c2cc(OC)c(OC)c(OC)c2)c2ccccc21`, the growth is 104%.

Turning to `CN(C)c1ccc(Nc2cc(-c3cccc(OC(F)(F)F)c3)nc3ccc(N4CCCC4)cc23)cc1`, the growth is 89.3%.

`O=C(Nc1cc(Cl)ccc1O)c1ccc(Nc2ccnc(C(F)(F)F)c2)cc1`: the growth was 71.2%.

In the case of `COc1cc(OC)c2sc(-c3ccc(-n4cncc4-c4ccc(OC)c(OC)c4)cc3)nc2c1`, the growth was 54.7%.

Take `O=C1c2cccnc2C(=O)c2c1c(C(=O)NCCCN1CCCCC1)c1ccccn21`: the growth was -100% (active).

As for `CCOC(=O)c1ccc2[nH]c(O)c(C(=Nc3ccc(N(C)C(=O)CN4CCN(C)CC4)cc3)c3ccccc3)c2c1`, the growth is -3.53% (active).

Regarding `CCN1C(=O)N(CC)C2C1NN=c1s/c(=C\c3cccc([N+](=O)[O-])c3)c(=O)n12` (stereo not given), the growth is 50.5%.

With `CC1=C(Nc2ccc(N3CCN(C)CC3)cc2)C(=O)c2cncnc2C1=O`, the growth was 98.3%.

`O=C1Nc2ccc(Br)cc2/C1=N/c1n[nH]c(=S)s1`: the growth was 100%.

For `CCN(c1ccc(Cl)cc1)c1nc(-c2ccc([N+](=O)[O-])cc2)cs1`, the growth is 79.5%.

Turning to `C=C(C)[C@@H]1CC[C@]2(C)[C@H](CC=C3[C@@H]4[C@H](C)[C@@H](C)CC[C@]4(CO)CC[C@]32C)[C@@]1(C)CCCN`, the growth was 74.1%.

In the case of `O=C(/C=C(/C=C/c1cccc2[nH]ccc12)OB(F)F)/C=C/c1cccc2[nH]ccc12`, the growth is -30.9% (active).

As to `CCN1CC(=O)N(/N=C2\C(=O)Nc3ccccc32)C1=S`, the growth is 80.8%.

As for `CCN1CCN(c2cc(C(=O)Nc3nc(-c4cc(OC)c(OC)c(OC)c4)cs3)cc(C(F)(F)F)c2)CC1`, the growth was 64.9%.

`COc1ccc(-c2nc(/C=C3\SC(=NCc4ccccc4)NC3=O)c3ccccn23)cc1`: the growth was 58%.

Regarding `CCOC(=O)C(=Cc1cccc(Br)c1)C(=O)OCC`, the growth was 61.1%.

As to `N#CC1=C(N)Oc2c(sc3c(F)cccc23)C1c1ccc(F)cc1` (stereo not given), the growth was 47.3%.

Regarding `CCOc1nc(-c2ccccc2)cc2c(O)c(C(=O)NN)[nH]c(=O)c12`, the growth is 108%.

On to `O=C1c2cccc(NCCN=Cc3cc(O)ccc3O)c2C(=O)c2c(NCCN=Cc3cc(O)ccc3O)cccc21`, for which the growth was 3.36% (active).

Regarding `C=CCn1cc(-c2nc3ccccc3s2)c2cc(-c3ccc4c5c(cccc35)C(=O)N(N)C4=O)ccc21`, the growth was 82.1%.

Turning to `CCOC(=O)CNP(=O)(OC[C@@H](Cc1ccccc1)NC(=O)c1cc2ccccc2s1)Oc1ccccc1` (stereo not given in full), the growth is 80.6%.

For `CCC(=C(c1ccc(OCCN2CCCC2)cc1)c1ccc(OCCN2CCCC2)cc1)c1ccc(Cl)cc1`, the growth is 92.7%.

For `Oc1c(Cl)cc(Cl)c2ccc(Cn3cc(-c4ccc(C(F)(F)F)cc4)nn3)nc12`, the growth was 81%.

On to `O=C(NCCCCNC(=O)OCc1ccc2c(Cl)cc(Cl)c(O)c2n1)OCc1ccc2c(Cl)cc(Cl)c(O)c2n1`, for which the growth was 91.3%.

On to `CCN(CC)CCNC(=O)c1cn2ncnc(Oc3ccc(NC(=O)Nc4ccc(Cl)c(C(F)(F)F)c4)c(F)c3)c2c1C`, for which the growth is 24.5%.

These data come from PubChem BioAssay (NCI).
